We go through twelve compounds from PubChem BioAssay (EPA / NIEHS).

Molecules are shown by their SMILES. Inconclusive results are not listed. Activity calls are given as the source filed them. How the source made its calls: active means hit-call score of the fitted dose curve at least 0.9, where 1 is the maximum; inconclusive means response in the unintended direction; inactive means score below 0.9.

The experiment can be described thus: CCTE_Shafer_MEA_acute_LDH: CCTE's Lactate Dehydrogenase Assay for Cytotoxicity in the Neural Acute Assay, Shafer Lab (AID 2284086).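 Further: active means LDH release rises above DMSO vehicle level.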 On the procedure: CCTE_Shafer_MEA_acute assay is conducted using Axion Biosystems 48 well microelectrode array (MEA) plates and Maestro recording system. Each well of the MEA plate contains a grid of 16 microelectrodes embedded in the culture surface. Electrically active cells, such as neurons, can be cultured over the electrodes, and electrical activity in these cells can be recorded extracellularly. The spontaneous firing of neurons is captured from each electrode on a microsecond timescale providing both temporally and spatially precise data. […] The CCTE_Shafer_MEA_acute assay uses primary cultures of rat cortical neurons. As these cultures mature over time, neural networks develop functional activity and form cohesive networks in which electrical activity can be highly coordinated. Baseline 40-minute recordings are made on days post-plating 13 or 15, followed by a secondary 40-minute recording after chemical exposure.CCTE_Shafer_MEA_acute_LDH is a component of the CCTE_Shafer_MEA_acute assay. It measures the lactate dehydrogenase enzyme activity using spectrophotometry.Data from the assay component CCTE_Shafer_MEA_acute_LDH was analyzed into 1 assay endpoint. This assay endpoint, CCTE_Shafer_MEA_acute_LDH, was analyzed in the positive analysis fitting direction relative to DMSO as the negative control and baseline of activity. Using a type of viability reporter, gain-of-signal activity can be used to understand cell viability.
Immediately following the 40 min recording in the presence of compounds, 50 uL of media was removed from each well and transferred to a sterile 96-well plate. This was used to determine LDH released from cells during compound exposure using a kit from Promega where absorbance was determined in a Molecular Devices VersaMax plate reader at 490 nm.
`CCCCCCCCCCCCc1cccc(S(=O)(=O)O)c1`: the compound was called inactive. Regarding `Cc1ccccc1OP(=O)(Oc1ccccc1C)Oc1ccccc1C`, the result was inactive. Take `CC(C)[C@@H](Nc1ccc(C(F)(F)F)cc1Cl)C(=O)OC(C#N)c1cccc(Oc2ccccc2)c1` (some centres not stated): the outcome was inactive. In the case of `N#Cc1cccnc1`, the result was inactive. Regarding `Oc1cc(Cl)c(Cl)cc1Cl`, the compound was called inactive. For the compound `Cc1cc(C(F)(C(F)(F)F)C(F)(F)F)ccc1NC(=O)c1cccc(I)c1C(=O)NC(C)(C)CS(C)(=O)=O`, the outcome was inactive. With `CC(C)(C)c1ccccc1O`, the compound was called inactive.

Regarding `O=C(Cc1ccccc1)OCCc1ccccc1`, the compound was classed as inactive. `OCCCCO`: the call was inactive. For `CS(=O)(=O)c1ccc(C(=O)C2C(=O)CCCC2=O)c(Cl)c1COCC(F)(F)F`, the result was inactive. As for `Clc1cccc(Cl)c1Cl`, the result was inactive. As to `CCCCOC(=O)COC(=O)c1ccccc1C(=O)OCCCC`, the compound was called inactive.
